# Test results published in article PMC7862700, “An all-to-all approach to the identification of sequence-specific readers for epigenetic DNA modifications on cytosine”.
# Tests used:
# Experiment in all cases: DAPPL (digital affinity profiling via proximity ligation, sequencing); 10 mM Tris-HCl pH 7.5, 50 mM NaCl, 1 mM DTT, 4% glycerol, room temperature, 30 min; GST-TFs on glutathione beads, 16-mer random dsDNA library, 0.1% formaldehyde crosslink after washing; high values mean tight binding
# FEV = target: T1, FEV (Homo sapiens, UniProt Q99581 1-238); conditions: protein: recombinant; tags: N-terminal GST; dsDNA, one strand shown
# T1 sequence: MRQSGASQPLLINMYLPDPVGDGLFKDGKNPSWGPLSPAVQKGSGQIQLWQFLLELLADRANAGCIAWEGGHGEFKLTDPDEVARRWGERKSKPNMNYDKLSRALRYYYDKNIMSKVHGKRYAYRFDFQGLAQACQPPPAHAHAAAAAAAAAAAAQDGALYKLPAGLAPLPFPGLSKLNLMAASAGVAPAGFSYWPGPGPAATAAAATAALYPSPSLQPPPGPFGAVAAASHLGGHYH
# In short: (§1)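 In yeast, human transcription factors were expressed with a GST fusion, then pulled down on glutathione beads and given DNA barcodes. Pooled with a tag-only sample, they were exposed to 200 nmole of a 16-mer random double-stranded DNA library (Tris/NaCl/DTT/glycerol buffer, room temperature, 30 min), washed, crosslinked with 0.1% formaldehyde, proximity-ligated using BsaI/T4 ligase for 1 h at 37 °C, PCR-amplified and read on an Illumina NextSeq500. Each hexamer's frequency of reads for a factor, divided by the matching frequency for the tag-only sample, gives the binding signal.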
# ETV5 = ETV5 (Homo sapiens, UniProt P41161 1-510); conditions: protein: recombinant; tags: N-terminal GST; dsDNA, one strand shown
# In short: as §1
# HSF1 = HSF1 (Homo sapiens, UniProt Q00613 1-529); conditions: protein: recombinant; tags: N-terminal GST; chain copies: 3; dsDNA, one strand shown
# In short: as §1
# SPIC = target: T2, SPIC (Homo sapiens, UniProt Q8N5J4 1-248); conditions: protein: recombinant; tags: N-terminal GST; dsDNA, one strand shown
# T2 sequence: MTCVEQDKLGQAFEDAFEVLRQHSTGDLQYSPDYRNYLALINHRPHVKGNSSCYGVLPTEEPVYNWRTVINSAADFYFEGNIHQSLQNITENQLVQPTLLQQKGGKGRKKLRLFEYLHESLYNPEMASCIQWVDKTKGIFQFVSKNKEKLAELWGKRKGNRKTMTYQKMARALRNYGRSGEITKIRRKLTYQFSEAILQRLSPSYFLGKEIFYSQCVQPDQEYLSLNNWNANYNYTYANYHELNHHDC
# In short: as §1
# ELF4 = ELF4 (Homo sapiens, UniProt Q99607 1-663); conditions: protein: recombinant; tags: N-terminal GST; dsDNA, one strand shown
# In short: as §1
# ELK4 = target: T3, ELK4 (Homo sapiens, UniProt P28324-2 1-405); conditions: protein: recombinant; tags: N-terminal GST; dsDNA, one strand shown
# T3 sequence: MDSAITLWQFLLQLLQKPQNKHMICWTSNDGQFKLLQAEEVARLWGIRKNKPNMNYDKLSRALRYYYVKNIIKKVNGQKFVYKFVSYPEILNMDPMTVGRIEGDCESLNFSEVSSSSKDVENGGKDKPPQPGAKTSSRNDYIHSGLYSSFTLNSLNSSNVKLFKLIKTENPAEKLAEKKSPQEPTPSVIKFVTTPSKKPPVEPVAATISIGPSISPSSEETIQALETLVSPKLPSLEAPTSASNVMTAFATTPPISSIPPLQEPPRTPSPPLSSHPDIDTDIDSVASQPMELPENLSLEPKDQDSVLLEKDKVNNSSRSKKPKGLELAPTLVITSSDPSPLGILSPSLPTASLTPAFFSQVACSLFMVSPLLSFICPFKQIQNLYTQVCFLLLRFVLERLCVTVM
# In short: as §1
# ETV2 = target: T4, ETV2 (Homo sapiens, UniProt O00321 1-342); conditions: protein: recombinant; tags: N-terminal GST; dsDNA, one strand shown
# T4 sequence: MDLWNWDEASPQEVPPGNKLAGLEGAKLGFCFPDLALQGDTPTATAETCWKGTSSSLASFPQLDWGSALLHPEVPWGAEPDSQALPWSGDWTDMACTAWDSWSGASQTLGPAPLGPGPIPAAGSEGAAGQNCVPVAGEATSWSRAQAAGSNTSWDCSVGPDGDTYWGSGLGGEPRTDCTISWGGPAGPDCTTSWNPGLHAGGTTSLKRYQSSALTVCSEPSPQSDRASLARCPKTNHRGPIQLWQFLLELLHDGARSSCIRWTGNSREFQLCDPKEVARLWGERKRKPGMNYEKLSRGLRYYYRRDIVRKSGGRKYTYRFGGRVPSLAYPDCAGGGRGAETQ
# In short: as §1
# ELF3 = target: T5, ELF3 (Homo sapiens, UniProt P78545 1-371); conditions: protein: recombinant; tags: N-terminal GST; dsDNA, one strand shown
# T5 sequence: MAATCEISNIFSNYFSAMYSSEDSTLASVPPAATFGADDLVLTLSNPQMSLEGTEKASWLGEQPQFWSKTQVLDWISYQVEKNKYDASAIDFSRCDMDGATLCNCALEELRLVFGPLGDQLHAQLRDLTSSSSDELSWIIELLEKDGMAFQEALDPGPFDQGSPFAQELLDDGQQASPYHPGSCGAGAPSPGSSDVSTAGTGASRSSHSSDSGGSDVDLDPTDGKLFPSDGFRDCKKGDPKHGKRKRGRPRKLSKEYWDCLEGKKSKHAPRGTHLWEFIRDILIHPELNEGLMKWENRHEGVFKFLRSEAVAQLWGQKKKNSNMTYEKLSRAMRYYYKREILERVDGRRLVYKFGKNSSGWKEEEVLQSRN
# In short: as §1
# CRX = CRX (Homo sapiens, UniProt O43186 1-299); conditions: protein: recombinant; tags: N-terminal GST; dsDNA, one strand shown
# In short: as §1
# ETV1 = ETV1 (Homo sapiens, UniProt P50549 1-477); conditions: protein: recombinant; tags: N-terminal GST; dsDNA, one strand shown
# In short: as §1
# ERF = target: T6, ERF (Homo sapiens, UniProt P50548 1-548); conditions: protein: recombinant; tags: N-terminal GST; dsDNA, one strand shown
# T6 sequence: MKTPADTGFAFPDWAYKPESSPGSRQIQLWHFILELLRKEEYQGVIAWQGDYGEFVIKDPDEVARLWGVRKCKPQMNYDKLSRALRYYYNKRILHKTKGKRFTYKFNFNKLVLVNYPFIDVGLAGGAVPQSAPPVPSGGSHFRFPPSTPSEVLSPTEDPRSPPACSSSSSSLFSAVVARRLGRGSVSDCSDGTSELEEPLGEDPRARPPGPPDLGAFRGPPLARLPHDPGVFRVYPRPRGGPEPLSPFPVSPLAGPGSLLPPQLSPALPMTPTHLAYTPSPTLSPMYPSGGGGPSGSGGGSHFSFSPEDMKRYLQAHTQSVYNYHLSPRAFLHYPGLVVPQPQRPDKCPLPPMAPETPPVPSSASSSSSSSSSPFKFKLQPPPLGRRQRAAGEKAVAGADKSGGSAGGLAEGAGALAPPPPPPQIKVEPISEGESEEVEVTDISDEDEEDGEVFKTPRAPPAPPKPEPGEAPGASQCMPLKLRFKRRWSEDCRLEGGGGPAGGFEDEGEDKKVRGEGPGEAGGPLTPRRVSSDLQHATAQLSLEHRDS
# In short: as §1
# ETV3L = target: T7, ETV3L (Homo sapiens, UniProt Q6ZN32 1-361); conditions: protein: recombinant; tags: N-terminal GST; dsDNA, one strand shown
# T7 sequence: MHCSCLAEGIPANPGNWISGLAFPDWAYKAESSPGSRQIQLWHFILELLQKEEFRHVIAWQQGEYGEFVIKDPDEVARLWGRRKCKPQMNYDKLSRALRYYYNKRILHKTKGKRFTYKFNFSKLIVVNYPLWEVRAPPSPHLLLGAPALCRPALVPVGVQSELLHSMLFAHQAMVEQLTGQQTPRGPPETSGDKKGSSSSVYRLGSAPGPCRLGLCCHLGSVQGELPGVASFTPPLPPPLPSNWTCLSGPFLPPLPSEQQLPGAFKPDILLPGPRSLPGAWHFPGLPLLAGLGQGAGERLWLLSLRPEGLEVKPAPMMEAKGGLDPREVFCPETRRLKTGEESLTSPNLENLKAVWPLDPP
# In short: as §1
# ETS2 = target: T8, ETS2 (Homo sapiens, UniProt P15036 1-469); conditions: protein: recombinant; tags: N-terminal GST; dsDNA, one strand shown
# T8 sequence: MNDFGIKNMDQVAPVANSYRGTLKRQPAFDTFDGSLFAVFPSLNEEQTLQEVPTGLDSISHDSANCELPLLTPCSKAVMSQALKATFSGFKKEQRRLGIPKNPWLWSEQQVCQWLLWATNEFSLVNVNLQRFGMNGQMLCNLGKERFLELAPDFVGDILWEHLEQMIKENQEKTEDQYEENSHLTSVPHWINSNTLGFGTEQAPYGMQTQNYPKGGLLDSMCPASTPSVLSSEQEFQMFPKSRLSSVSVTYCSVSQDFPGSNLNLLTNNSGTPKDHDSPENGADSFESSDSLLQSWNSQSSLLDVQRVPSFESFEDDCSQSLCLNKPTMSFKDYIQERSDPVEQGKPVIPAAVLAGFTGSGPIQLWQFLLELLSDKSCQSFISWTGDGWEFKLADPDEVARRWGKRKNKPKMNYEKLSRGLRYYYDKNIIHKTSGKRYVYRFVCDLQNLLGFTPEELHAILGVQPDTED
# In short: as §1
# SPDEF = target: T9, SPDEF (Homo sapiens, UniProt O95238 1-335); conditions: protein: recombinant; tags: N-terminal GST; dsDNA, one strand shown
# T9 sequence: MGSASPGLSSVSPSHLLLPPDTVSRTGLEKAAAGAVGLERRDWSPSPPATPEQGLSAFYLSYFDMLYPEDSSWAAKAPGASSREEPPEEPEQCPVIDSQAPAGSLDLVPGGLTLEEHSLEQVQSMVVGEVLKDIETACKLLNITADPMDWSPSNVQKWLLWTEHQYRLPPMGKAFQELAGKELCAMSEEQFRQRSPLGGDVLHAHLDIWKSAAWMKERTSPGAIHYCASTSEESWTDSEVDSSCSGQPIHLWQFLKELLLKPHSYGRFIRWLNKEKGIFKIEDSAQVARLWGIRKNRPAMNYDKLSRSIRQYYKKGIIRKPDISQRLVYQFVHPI
# In short: as §1
# ETV7 = target: T10, ETV7 (Homo sapiens, UniProt Q9Y603 1-341); conditions: protein: recombinant; tags: N-terminal GST; dsDNA, one strand shown
# T10 sequence: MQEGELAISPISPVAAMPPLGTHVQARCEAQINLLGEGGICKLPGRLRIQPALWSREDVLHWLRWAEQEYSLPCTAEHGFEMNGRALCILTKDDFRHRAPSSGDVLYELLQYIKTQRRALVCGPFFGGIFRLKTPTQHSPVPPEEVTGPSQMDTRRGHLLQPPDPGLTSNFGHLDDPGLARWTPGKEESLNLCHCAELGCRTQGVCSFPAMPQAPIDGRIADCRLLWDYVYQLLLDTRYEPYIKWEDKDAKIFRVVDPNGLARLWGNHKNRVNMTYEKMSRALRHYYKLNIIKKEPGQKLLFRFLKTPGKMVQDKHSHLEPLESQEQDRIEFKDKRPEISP
# In short: as §1
# ELF5 = target: T11, ELF5 (Homo sapiens, UniProt Q9UKW6-2 1-255); conditions: protein: recombinant; tags: N-terminal GST; dsDNA, one strand shown
# T11 sequence: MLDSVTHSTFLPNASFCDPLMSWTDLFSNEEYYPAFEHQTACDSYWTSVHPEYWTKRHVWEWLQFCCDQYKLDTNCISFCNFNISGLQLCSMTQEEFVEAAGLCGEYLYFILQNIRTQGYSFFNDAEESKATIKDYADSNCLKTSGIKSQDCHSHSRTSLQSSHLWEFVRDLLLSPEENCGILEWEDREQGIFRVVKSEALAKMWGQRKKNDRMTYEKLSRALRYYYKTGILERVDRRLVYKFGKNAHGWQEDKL
# In short: as §1
# ETV3 = target: T12, ETV3 (Homo sapiens, UniProt P41162-2 1-143); conditions: protein: recombinant; tags: N-terminal GST; dsDNA, one strand shown
# T12 sequence: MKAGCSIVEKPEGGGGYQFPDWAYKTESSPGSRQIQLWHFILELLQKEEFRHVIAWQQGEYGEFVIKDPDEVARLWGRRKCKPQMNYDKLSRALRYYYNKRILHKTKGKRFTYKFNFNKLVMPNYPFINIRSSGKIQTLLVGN
# In short: as §1
# ETV6 = ETV6 (Homo sapiens, UniProt P41212 1-452); conditions: protein: recombinant; tags: N-terminal GST; dsDNA, one strand shown
# In short: as §1
# Sequence of ELF4 (Q99607 whole entry): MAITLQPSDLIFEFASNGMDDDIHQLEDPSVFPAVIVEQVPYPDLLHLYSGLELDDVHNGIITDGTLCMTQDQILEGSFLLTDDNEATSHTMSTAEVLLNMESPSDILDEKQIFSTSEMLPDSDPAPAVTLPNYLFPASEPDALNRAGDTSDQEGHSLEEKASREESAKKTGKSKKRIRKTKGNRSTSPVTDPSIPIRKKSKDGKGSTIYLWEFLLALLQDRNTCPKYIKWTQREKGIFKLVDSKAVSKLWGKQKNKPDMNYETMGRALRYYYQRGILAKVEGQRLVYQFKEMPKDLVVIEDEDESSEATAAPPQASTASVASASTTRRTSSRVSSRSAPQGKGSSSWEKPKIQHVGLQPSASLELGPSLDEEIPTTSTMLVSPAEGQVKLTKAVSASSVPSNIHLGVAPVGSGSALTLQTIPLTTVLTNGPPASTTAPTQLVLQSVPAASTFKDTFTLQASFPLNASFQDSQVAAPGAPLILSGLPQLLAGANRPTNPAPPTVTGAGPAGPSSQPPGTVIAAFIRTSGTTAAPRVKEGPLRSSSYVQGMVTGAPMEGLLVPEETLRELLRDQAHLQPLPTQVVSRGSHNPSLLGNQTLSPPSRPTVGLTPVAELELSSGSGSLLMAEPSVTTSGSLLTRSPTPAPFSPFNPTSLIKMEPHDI
# Sequence of ETV1 (P50549 whole entry): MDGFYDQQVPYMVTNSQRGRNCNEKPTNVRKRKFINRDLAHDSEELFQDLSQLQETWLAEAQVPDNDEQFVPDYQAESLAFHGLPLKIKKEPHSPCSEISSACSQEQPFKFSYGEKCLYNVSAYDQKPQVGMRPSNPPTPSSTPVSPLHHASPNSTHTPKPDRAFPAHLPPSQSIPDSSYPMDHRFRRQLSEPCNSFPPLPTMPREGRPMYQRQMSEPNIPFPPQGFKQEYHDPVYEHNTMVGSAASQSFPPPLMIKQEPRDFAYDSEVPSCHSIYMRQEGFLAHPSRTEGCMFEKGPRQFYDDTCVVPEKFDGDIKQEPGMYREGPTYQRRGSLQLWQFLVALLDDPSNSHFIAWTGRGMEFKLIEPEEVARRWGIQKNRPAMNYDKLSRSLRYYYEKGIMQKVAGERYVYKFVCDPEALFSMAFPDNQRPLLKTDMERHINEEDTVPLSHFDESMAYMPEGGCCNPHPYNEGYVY
# Sequence of ETV5 (P41161 whole entry): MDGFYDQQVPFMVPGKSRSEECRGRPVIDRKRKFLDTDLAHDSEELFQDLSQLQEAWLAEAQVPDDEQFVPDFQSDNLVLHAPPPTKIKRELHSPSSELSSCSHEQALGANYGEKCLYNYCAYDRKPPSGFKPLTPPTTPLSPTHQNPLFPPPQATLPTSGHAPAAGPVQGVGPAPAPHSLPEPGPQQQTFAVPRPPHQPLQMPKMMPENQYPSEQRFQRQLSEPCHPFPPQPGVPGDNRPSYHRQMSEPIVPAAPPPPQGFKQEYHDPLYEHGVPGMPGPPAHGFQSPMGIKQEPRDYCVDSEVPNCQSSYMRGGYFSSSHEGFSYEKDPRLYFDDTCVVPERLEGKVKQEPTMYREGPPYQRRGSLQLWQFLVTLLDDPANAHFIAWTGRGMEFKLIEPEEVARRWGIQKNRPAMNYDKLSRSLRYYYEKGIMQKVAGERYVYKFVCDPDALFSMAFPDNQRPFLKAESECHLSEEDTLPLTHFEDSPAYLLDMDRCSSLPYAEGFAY
# Sequence of HSF1 (Q00613 whole entry): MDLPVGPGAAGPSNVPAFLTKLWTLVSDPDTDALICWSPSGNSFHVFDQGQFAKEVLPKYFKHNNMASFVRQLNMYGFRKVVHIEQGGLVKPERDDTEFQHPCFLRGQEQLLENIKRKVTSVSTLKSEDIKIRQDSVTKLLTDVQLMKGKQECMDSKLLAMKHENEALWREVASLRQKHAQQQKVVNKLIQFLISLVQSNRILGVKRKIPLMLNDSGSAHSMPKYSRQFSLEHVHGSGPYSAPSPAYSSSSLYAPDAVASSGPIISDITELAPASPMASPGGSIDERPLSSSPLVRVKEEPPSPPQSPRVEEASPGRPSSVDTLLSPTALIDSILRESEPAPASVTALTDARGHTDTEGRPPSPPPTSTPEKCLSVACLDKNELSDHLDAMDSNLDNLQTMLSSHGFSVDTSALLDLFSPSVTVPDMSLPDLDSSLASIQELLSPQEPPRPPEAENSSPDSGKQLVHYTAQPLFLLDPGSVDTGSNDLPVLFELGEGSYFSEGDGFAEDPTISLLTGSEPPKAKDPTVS
# Sequence of CRX (O43186 whole entry): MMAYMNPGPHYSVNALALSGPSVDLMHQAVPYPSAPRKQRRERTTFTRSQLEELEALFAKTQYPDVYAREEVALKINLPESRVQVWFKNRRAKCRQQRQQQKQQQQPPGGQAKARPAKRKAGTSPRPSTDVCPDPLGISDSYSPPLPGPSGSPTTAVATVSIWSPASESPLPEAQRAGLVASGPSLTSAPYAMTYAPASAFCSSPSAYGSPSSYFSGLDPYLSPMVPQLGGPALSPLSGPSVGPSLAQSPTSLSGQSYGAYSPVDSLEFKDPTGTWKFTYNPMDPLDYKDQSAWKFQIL
# Sequence of ETV6 (P41212 whole entry): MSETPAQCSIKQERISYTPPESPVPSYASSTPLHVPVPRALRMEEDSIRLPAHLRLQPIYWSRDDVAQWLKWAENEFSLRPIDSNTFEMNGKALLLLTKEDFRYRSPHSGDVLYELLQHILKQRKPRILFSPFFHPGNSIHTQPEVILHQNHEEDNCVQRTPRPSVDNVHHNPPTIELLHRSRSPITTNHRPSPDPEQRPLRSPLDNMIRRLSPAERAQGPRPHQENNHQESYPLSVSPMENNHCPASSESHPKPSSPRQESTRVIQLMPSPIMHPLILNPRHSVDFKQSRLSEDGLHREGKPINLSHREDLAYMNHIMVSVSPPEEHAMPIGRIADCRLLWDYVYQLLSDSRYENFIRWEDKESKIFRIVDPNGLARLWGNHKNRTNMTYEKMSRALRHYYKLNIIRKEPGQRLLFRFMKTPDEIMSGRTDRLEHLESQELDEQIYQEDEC
sequence,measurement,setting,value
AACCCC,binding signal,FEV,"1.24 fold enrichment (6-mer frequency, TF over GST control)"
same,binding signal,ETV5,"1.14 fold enrichment (6-mer frequency, TF over GST control)"
same,binding signal,HSF1,"1.03 fold enrichment (6-mer frequency, TF over GST control)"
same,binding signal,SPIC,"1.33 fold enrichment (6-mer frequency, TF over GST control)"
same,binding signal,ELF4,"1.29 fold enrichment (6-mer frequency, TF over GST control)"
same,binding signal,ELK4,"1.36 fold enrichment (6-mer frequency, TF over GST control)"
same,binding signal,ETV2,"1.18 fold enrichment (6-mer frequency, TF over GST control)"
same,binding signal,ELF3,"1.22 fold enrichment (6-mer frequency, TF over GST control)"
same,binding signal,CRX,"1.21 fold enrichment (6-mer frequency, TF over GST control)"
same,binding signal,ETV1,"1.08 fold enrichment (6-mer frequency, TF over GST control)"
same,binding signal,ERF,"1.03 fold enrichment (6-mer frequency, TF over GST control)"
same,binding signal,ETV3L,"1.18 fold enrichment (6-mer frequency, TF over GST control)"
same,binding signal,ETS2,"1.21 fold enrichment (6-mer frequency, TF over GST control)"
same,binding signal,SPDEF,"1.14 fold enrichment (6-mer frequency, TF over GST control)"
same,binding signal,ETV7,"1.11 fold enrichment (6-mer frequency, TF over GST control)"
same,binding signal,ELF5,"1.13 fold enrichment (6-mer frequency, TF over GST control)"
same,binding signal,ETV3,"1.07 fold enrichment (6-mer frequency, TF over GST control)"
same,binding signal,ETV6,"1.18 fold enrichment (6-mer frequency, TF over GST control)"
